Screens: PubChem BioAssay, National Center for Advancing Translational Sciences (NCATS)
Vif-A3F inh – Vif-A3F binding inhibition. HeLa A3F-eYFP + Vif (tagged APOBEC3F with the HIV-1 protein that degrades it), YFP fluorescence increase. Potency, µM (series often up to 46.1 µM), for the others: at the top dose activity, negative = active. 0.2% of 390,000 active; note: potency is the fitted concentration of half-maximal effect; % of control where 0% means no effect; nearly all actives have a fitted effect of over 65% in size
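HeLa cells stably expressing A3F-eYFP plus Vif, plated and incubated overnight at 37 deg C, then exposed to compounds overnight at 37 deg C. Blocked degradation read as raised yellow fluorescence (Ex 488/Em 500-530).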
BCR signal inh – chronic active BCR signaling inhibition; ABC-DLBCL IkBa-CBG/CBR reporter, luminescence ratio, 4 h; Potency, µM (titrated, usually from 46.1 µM), inactives show top-dose activity change, negative = inhibition, actives largely listed as inhibitors; 0.05% of 340,000 active; active = well fitted inhibition curve with a large enough effect in the signal ratio, with a control signal flat, not every such curve was filed as active; inconclusive = small, poorly fitted or top-dose-only effect, or effect the other way, or a change in a side signal; the % refers to the signal ratio;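 note: potency is the fitted concentration of half-maximal effect; plate controls were basal doxycycline-induced cells for no effect and cells given 10 µM MG132 for full effect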
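Cell line TMD8 (human ABC DLBCL), stably expressing tet-inducible CBG68-IkBa fusion and CBR; IMDM/0.5% FBS; cpd up to 46 uM; dox induction, 4 h, 37C/5% CO2; dual luminescence; green/red ratio; MG132 control.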
uPA surface inh – cell surface uPA generation inhibition; cell surface uPA generation assay, qHTS; 0.31% of 330,000 active; Potency, µM (highest dose often 38.3 µM), inactives show at the top dose activity change, negative = inhibition, most hits filed as inhibitors; active = well fitted inhibition curve with a large enough effect; inconclusive = small, poorly fitted or top-dose-only effect; inactive = no such curve, though single readings can be large or run the other way; tested in mouse RAW 264.7 cells; note: potency is the fitted concentration of half-maximal effect; % is set by controls: 0 for no effect and ±100 for the full control effect; nearly all actives have a fitted effect of over 55% in size
Vif-APOBEC3G blk – blocks the Vif interaction with human APOBEC3G; Potency, µM (series often up to 46.1 µM), without a hit: at the top dose activity, negative = active, most hits filed as inhibitors; HeLa A3G-eYFP + Vif (tagged APOBEC3G with the HIV-1 protein that degrades it), YFP fluorescence, overnight; 0.076% of 410,000 active; Q9HC16; note: potency is the fitted concentration of half-maximal effect; % is set by controls: 0 for no effect and ±100 for the full control effect; nearly all actives have a fitted effect of over 60% in size
Target sequence (Q9HC16 whole entry, looked up): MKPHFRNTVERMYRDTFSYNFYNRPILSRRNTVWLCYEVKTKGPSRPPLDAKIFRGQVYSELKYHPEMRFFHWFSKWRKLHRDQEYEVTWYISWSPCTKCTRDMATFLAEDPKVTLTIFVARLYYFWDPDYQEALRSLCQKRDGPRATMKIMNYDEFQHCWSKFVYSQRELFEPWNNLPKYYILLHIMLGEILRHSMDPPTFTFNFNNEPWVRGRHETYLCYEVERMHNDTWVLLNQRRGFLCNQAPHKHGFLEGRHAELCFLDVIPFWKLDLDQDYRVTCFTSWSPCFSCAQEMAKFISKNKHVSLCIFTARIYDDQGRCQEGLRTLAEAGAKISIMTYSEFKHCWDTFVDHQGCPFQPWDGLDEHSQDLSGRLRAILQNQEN
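Read-out is eYFP fluorescence (Ex 488/Em 500-530) from Vif-expressing HeLa A3G-eYFP cells; more signal means A3G escaped Vif-mediated degradation. Cells plated overnight, compound pinned in, incubated overnight at 37 deg C.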
TCR activator – T cell receptor activation. primary human leukocytes, anti-CD3, IL-2 HTRF, 48 h. Potency, µM (series often up to 9.22 µM), for inactives: at the top dose activation of IL-2 secretion, hits mostly activators. 330,000 tested, under 10 active; note: % of control where 0% means no effect
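48 hr co-incubation of compounds, a-CD3 beads and primary human leukocytes; IL-2 quantified homogeneously by HTRF with anti-IL-2 K and d2 conjugates.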
MBNL1-CUG inh – blocks human MBNL1 binding to CUG repeat RNA; TR-FRET MBNL1-His/biotin-(CUG)12 binding, 665/545 ratio; Potency, µM (series often up to 57.5 µM), inactives show top-dose activity change, negative = inhibition, most hits filed as inhibitors; 0.036% of 280,000 active; active = well fitted inhibition curve with a large enough effect in the signal ratio, with a control signal flat, not every such curve was filed as active; inconclusive = small, poorly fitted or top-dose-only effect, or effect the other way, or a change in a side signal; inactive = no such curve, though single readings can be large or run the other way; the % refers to the signal ratio; note: potency is the fitted concentration of half-maximal effect; % is set by controls: 0 for no effect and ±100 for the full control effect
Target sequence (Q9NR56 whole entry, looked up): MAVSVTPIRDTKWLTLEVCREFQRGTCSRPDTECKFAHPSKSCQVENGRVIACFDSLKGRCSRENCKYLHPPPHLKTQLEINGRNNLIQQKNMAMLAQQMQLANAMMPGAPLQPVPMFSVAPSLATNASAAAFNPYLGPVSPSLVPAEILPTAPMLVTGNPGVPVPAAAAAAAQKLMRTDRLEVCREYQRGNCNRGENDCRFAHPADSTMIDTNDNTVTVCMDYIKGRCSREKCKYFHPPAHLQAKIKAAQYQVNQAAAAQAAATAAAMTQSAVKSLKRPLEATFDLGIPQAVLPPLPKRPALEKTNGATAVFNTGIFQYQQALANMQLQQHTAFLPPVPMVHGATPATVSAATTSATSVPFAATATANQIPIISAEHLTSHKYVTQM
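Compounds (final 92 nM to 58 uM) are added to His-tagged MBNL1 and biotin-(CUG)12, then terbium anti-His antibody and streptavidin-XL665 (5 nM final). After 60 min at room temperature, the 665/545 nm ratio is read.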
* marks the source's active call; other numbers are inactive results; [ ] = another dose, or the depositor's remark. Shown are actives, neighbours in structure and some others; about 0.54% of the full set was active somewhere. Unless noted, calls come from the whole dose curve; as a rule, active = well fitted curve in the direction sought with a large enough effect; inconclusive = small, poorly fitted or top-dose-only effect, or another doubt; inactive = no such curve, though single readings can be large; an effect the other way counts as inactive or inconclusive.

`COc1ccc(N=Cc2sc(O)c3ccccc23)cc1` gave Vif-A3F inh -17%, BCR signal inh -8%, uPA surface inh -2%, Vif-APOBEC3G blk 13µM*, TCR activator 1% and MBNL1-CUG inh inconclusive.
Screening COc1cc2ccc(=O)oc2c(O)c1O returned Vif-A3F inh -3%, uPA surface inh -16%, Vif-APOBEC3G blk 2% and TCR activator 10%.
Screening CC1CCCN(c2ccc([N+](=O)[O-])cc2C(=O)c2ccccc2)C1 (stereo not given) returned Vif-A3F inh -9%, BCR signal inh inconclusive, uPA surface inh 0.16µM*, Vif-APOBEC3G blk inconclusive, TCR activator 4%[46.1 µM] and MBNL1-CUG inh 8%.
`COc1ccc(S(=O)(=O)Nc2cccc(-c3ccc4nncn4n3)c2)cc1F` gave Vif-A3F inh -4%, BCR signal inh inconclusive, uPA surface inh 2.8µM*, Vif-APOBEC3G blk inconclusive, TCR activator 3% and MBNL1-CUG inh 20%.
For Nc1c(Cl)cc(/C=C2\C=Cc3ccccc32)cc1Cl the results were Vif-APOBEC3G blk -14%.
`CN(C)c1ccc(/C=C/c2sc3ccccc3[n+]2Cc2ccccc2)cc1` gave Vif-APOBEC3G blk -7%.
For Cc1ccc2cccc(O)c2n1 the results were Vif-APOBEC3G blk 0%.
For Cc1cnccc1/C=C/c1ccc(N)cc1 the results were Vif-APOBEC3G blk -4%.
For S=C(NCCCc1cnc[nH]1)NCCCN(CCc1ccc(Cl)cc1)c1ccc(Br)cn1 the results were Vif-APOBEC3G blk -4%.
CCCSc1nnc(Sc2nnnn2-c2ccccc2)s1 was read as Vif-A3F inh 1%, BCR signal inh 9.2µM*, uPA surface inh -17%, Vif-APOBEC3G blk -27%, TCR activator 4% and MBNL1-CUG inh -6%.
Screening COc1ccc(N/C=C\C(=O)c2ccc3ccccc3c2)cc1 returned Vif-A3F inh -1%, BCR signal inh inconclusive, uPA surface inh 13%, Vif-APOBEC3G blk 3%, TCR activator 1% and MBNL1-CUG inh 1%.
`O=C(C[n+]1ccccc1)c1cccc([N+](=O)[O-])c1` gave Vif-APOBEC3G blk -2%.
`COc1cc(/C=C2\OC(=O)c3c(OC)cccc32)ccc1O` gave Vif-A3F inh -6%, BCR signal inh 9.2µM*, uPA surface inh -14%, Vif-APOBEC3G blk 2%, TCR activator -5% and MBNL1-CUG inh inconclusive.
For COc1ccc(NS(=O)(=O)c2cc([N+](=O)[O-])ccc2N/N=C\c2c(C)[nH]c3ccccc23)cc1 the results were Vif-A3F inh inconclusive, BCR signal inh 6%, uPA surface inh 0%, Vif-APOBEC3G blk -15%, TCR activator 5% and MBNL1-CUG inh 6%.
For CCCN1C(=O)/C(=C\C=C2\N(CC)c3ccccc3C2(C)C)SC1=S the results were Vif-A3F inh 3.5µM*, BCR signal inh inconclusive, uPA surface inh -7%, Vif-APOBEC3G blk inconclusive, TCR activator -1% and MBNL1-CUG inh 1%.
COc1cc(OC)cc(-c2cc3ccc(OC)cc3cn2)c1 was read as Vif-A3F inh 2%, BCR signal inh inconclusive, uPA surface inh 3.5µM*, Vif-APOBEC3G blk -25% and TCR activator 6%.
CCN1CCN(C(=O)c2cc(-c3ccc(Cl)s3)nc3ccccc23)CC1 was read as Vif-A3F inh -19%, BCR signal inh inconclusive, uPA surface inh -20%, Vif-APOBEC3G blk 1%, TCR activator 8% and MBNL1-CUG inh 132%.
Screening COc1cc(OC)c(/C=C/c2c3ccccc3cc[n+]2C)c(OC)c1 returned Vif-APOBEC3G blk -4%.
CCOc1ccc(N(CC(=O)Nc2ccccc2OCC)S(=O)(=O)c2c(C)noc2C)cc1 was read as Vif-A3F inh -9%, BCR signal inh inconclusive, uPA surface inh 1.3µM*, Vif-APOBEC3G blk inconclusive, TCR activator -1% and MBNL1-CUG inh 3%.
O=Cc1cc2c3c(c1)CCCN3CCC2 was read as Vif-APOBEC3G blk -1%.
`CC(C)(C)CC(C)(C)N=C1Nc2ccc([N+](=O)[O-])cc2N[C@]12C[C@H]1CCCC(=O)N3CC[C@@H](C2)[C@@H]13` gave Vif-APOBEC3G blk -8%.
`Brc1ccc[n+](CCC2CCCCC2)c1` gave Vif-APOBEC3G blk 0%.
`N#CCCCC#Cc1ccc2c(c1)COc1c3ccccc3nn1-2` gave Vif-A3F inh -3%, BCR signal inh inconclusive, uPA surface inh 10µM*, Vif-APOBEC3G blk -4% and TCR activator -6%.
`c1ccc(-n2ncc3c(N4CCCCC4)ncnc32)cc1` gave Vif-A3F inh -9%, BCR signal inh inconclusive, uPA surface inh 1.6µM*, Vif-APOBEC3G blk 1%, TCR activator 0% and MBNL1-CUG inh -16%.
S=C(NCc1ccco1)N1CCN(Cc2ccco2)CC1 was read as Vif-A3F inh 2%, BCR signal inh -13%, uPA surface inh 1%, Vif-APOBEC3G blk 6%, TCR activator 6% and MBNL1-CUG inh -15%.
`Cc1cc2cc3c(cc2nc1SCc1ccccn1)OCCO3` gave Vif-A3F inh -9%, BCR signal inh 1%, uPA surface inh 6%, Vif-APOBEC3G blk 1% and TCR activator -3%.
For Cc1c(F)cccc1NC(=O)CCCCCC1NC(=O)NC1C (stereo not given) the results were Vif-A3F inh -2%, BCR signal inh inconclusive, uPA surface inh 0%, Vif-APOBEC3G blk 2%, TCR activator 0% and MBNL1-CUG inh 0.28µM*.
For COc1ccc2o/c(=N/NC(=O)c3cccs3)c(C(N)=O)cc2c1 the results were Vif-A3F inh inconclusive, BCR signal inh inconclusive, uPA surface inh -2%, Vif-APOBEC3G blk 11µM*, TCR activator 0% and MBNL1-CUG inh inconclusive.
